Screen size: about 300,000 compounds; about 2,500 (0.83%) were called active. For the sample, actives were picked, then their nearest neighbours and some compounds at random. Unmarked numbers belong to inactive results.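 How the source made its calls: active means inhibition above the mean of all tested compounds plus 3 SD, set per screening campaign (cut at about 24% in these data); inactive means the rest.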
Each compound was assayed on tRNA 2'-phosphotransferase TPT1 (Candida albicans SC5314) (assay: Candida albicans TPT1 enzyme inhibitors, primary screen, biochemical, fluorescence polarization (AID 1962;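 further: plate controls were DMSO alone for no effect and ferristatin control at 100 nM for full effect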)). Conditions: recombinant caTPT1, FP RNA substrate dephosphorylation; at 5 µM; active compounds read high.

| SMILES | inhibition |
| --- | --- |
| COCCCn1c(-c2cccs2)nc2nc3ccccc3nc21 | -0.91% |
| COc1cc(/C=N\Nc2nc(-c3cccs3)c(NC(C)=O)s2)ccc1O | -0.53% |
| CSc1nc(N(C)NC(=O)c2cccc(C)c2)c2ccccc2n1 | -0.9% |
| Cc1cccn2c(=O)c(/C=C(\C#N)C(N)=O)c(N3CCCCCC3)nc12 | -0.44% |
| CCCCCCc1ccc(O)cc1O | 2.21% |
| Cc1ccc(CC2S/C(=C(/C#N)C(=O)N3CCOCC3)N(c3ccccc3)C2=O)cc1 (centres undefined) | 27.6% (active) |
| NNC(=O)c1oc2nc(-c3ccccc3)cc(-c3ccco3)c2c1N | 79.6% (active) |
| O=C(Nc1ccccc1Cl)/C(Cl)=C(\Cl)S(=O)c1ccccc1 (centres undefined) | -2.57% |
| O=C(N/N=C/c1ccc([N+](=O)[O-])cc1)c1c[nH]c2ccccc12 | 1.12% |
| CC(C)CCN1CCN=C1N(C)C | 0.11% |
| CCCCNc1ccc(C(=O)Nc2cccc(C)n2)cc1[N+](=O)[O-] | 3.18% |
| C[n+]1ccc(/C=C/c2c[nH]c3ccccc23)cc1 | 56% (active) |
| Cc1nc2ccccc2nc(=O)c1NNc1ccc([N+](=O)[O-])cc1 | 33% (active) |
| CCCOc1ccc(Cc2c(O)nc(SC)[nH]c2=O)cc1C | 1.03% |
| Cc1ccc2c(c1)C(c1ccccc1)N(C(=O)c1ccc(S(=O)(=O)N3CCOCC3)cc1)CC(=O)N2 (centres undefined) | 1.61% |
| Cc1ccc([C@@H]2CC=C(C(=O)O)[C@H](c3cccc(Cl)c3)N2S(=O)(=O)c2ccc(C)cc2)cc1 | -3.07% |
| O=C(O)C(c1ccccc1)N1C(=O)/C(=C\c2ccc(-c3cccc(Cl)c3)o2)SC1=S (centres undefined) | 134% (active) |
| COc1ccc(C(=O)Nc2sc(C)c(C)c2CN2CCOCC2)cc1 | 2.12% |
| CCN(CC)c1ccc(/C=N/Nc2nc(C)cc(C)n2)c(O)c1 | 25.2% (active) |
| CC1=C(C(=O)OC2CCCCC2)C(c2ccccc2F)NC(=O)N1 (centres undefined) | 1.28% |
| Cc1cc(/C=C2/SC(=O)N(CC(=O)N3CCCC3)C2=O)c(C)n1C | -4.95% |
| CC(C)(C)NC(=O)COC(=O)c1cc(Cl)ccc1[N+](=O)[O-] | -0.54% |
| Cc1cccc(NS(=O)(=O)c2cc(Cl)ccc2Cl)n1 | -0.05% |
| O=C(c1cc(-c2ccc(Cl)cc2)on1)N1CCN(c2ccccc2)CC1 | -0.95% |

| SMILES | inhibition |
| --- | --- |
| N#C/C(=C(/O)COC(=O)COc1ccc(Cl)cc1)c1nc2ccccc2[nH]1 | 35% (active) |
| Cc1ccc(-n2c(SCC(=O)NCCC3=CCCCC3)nc3n[nH]c(C)c3c2=N)cc1Cl | 0.45% |
| O=C(CN1C(=O)c2ccccc2C1=O)NCc1ccc(C(=O)O)cc1 | 36.6% (active) |
| CN1/C(=C\C(=O)c2oc3ccccc3c2N)C(C)(C)c2ccccc21 | 2.22% |
| CCOc1cc(/C=C2/C(=N)N3OC(C)=CC3=NC2=O)ccc1OC | 6.06% |
| CCOC(=O)/C(C#N)=C/c1ccc(N2CCN(Cc3ccccc3)CC2)cc1 | 48% (active) |
| CC1CCC(CN2CCN=C2N(C)C)CC1 (centres undefined) | -1.25% |
| COc1ccc(/C=C2\SC(=S)N(CCC(=O)Nc3ccccn3)C2=O)cc1OC | 1.07% |
| Cc1c(C(=O)N2CCCc3ccccc32)oc2ccccc12 | -2.42% |
| O=C(/C=C/c1ccc(N2CCOCC2)cc1)c1ccccc1 | 84.1% (active) |
| O=C(N1CCOCC1)N1CCOCC1 | -4.04% |
| N#C/C(=C/c1ccc(N2CCOCC2)o1)C(=O)N1CCOCC1 | 158% (active) |
| CCOc1ccc2nc(N(CCCN(C)C)C(=O)c3ccc(C(=O)c4ccccc4)cc3)sc2c1 | -1.89% |
| COc1cc(NC(=O)C2=CC(c3ccco3)=NS(=O)(=O)N2C)cc(OC)c1OC | -0.29% |
| CCOC(=O)c1cc(NC(=O)c2ccc(Cl)cc2)c(=O)oc1-c1ccccc1 | -4.37% |
| Cc1cccc(C2=N/C(=C/c3cccs3)C(=O)O2)c1 | -1.73% |
| CC(=O)c1cnc(SCC(=O)O)nc1C | -5.63% |
| CCCNC(=S)N1CCC(NC(=O)c2ccc(OC)cc2)CC1 | 3.14% |
| O=C(O)CCCC(=O)Nc1ccc(Oc2cccc(C(F)(F)F)c2)nc1 | -1.11% |
| COC1=C/C(=C/c2c(N)n3nc(CC(=O)N4CCOCC4)sc3nc2=O)C=CC1=O | 9.73% |
| CCC(C)CN1CCC(CO)(Cc2ccccc2Cl)CC1 (centres undefined) | -0.69% |
| Cc1nc2ccccc2nc1N/N=C/c1ccc(O)cc1O | 1.81% |
| CCCCCCSc1ccc([C@@H]2[C@@H]3C(=O)N(CC)C(=O)[C@@H]3[C@]3(C(=O)OC)CCCCN23)cc1OC | 1.68% |
| O=C1/C(=C\c2ccsc2)NC(=S)N1c1ccccc1 | 0.45% |

| SMILES | inhibition |
| --- | --- |
| O=S(=O)(c1cccc(-c2nnc(SC(F)F)n2-c2ccccc2)c1)N1CCCCC1 | -5.49% |
| Cc1cc(O)c(C(=O)/C=C/c2c(F)c(F)c(F)c(F)c2F)c(=O)o1 | 44.1% (active) |
| COc1ccc(S(=O)(=O)NCC2CCCN(C(=O)c3occc3C)C2)cc1 (centres undefined) | -4.48% |
| Cc1cccc(N2CCN(C(=O)COCc3cc(-c4ccc5c(c4)OCO5)on3)CC2)c1C | -0.74% |
| O=C(c1cccc(Br)c1)N1CCN(C2=NS(=O)(=O)c3ccccc32)CC1 | 0.45% |
| Cc1ccccc1OC/C(O)=C(\C#N)c1nc2ccccc2[nH]1 | 2.58% |
| CCC(c1nnnn1Cc1ccco1)N(Cc1cc2cc(OC)ccc2[nH]c1=O)C1CCCCC1 (centres undefined) | 38.4% (active) |
| COC(=O)C1=C(N)Oc2c(oc(CO)cc2=O)C1c1c(F)cccc1Cl (centres undefined) | -1.2% |
| CC(=O)Nc1cccc(Oc2cc(C#N)c(C#N)cc2N2CCOCC2)c1 | -0.51% |
| CCCc1nc2c(C)cc(-c3nc4ccccc4n3C)cc2n1Cc1ccc(-c2ccccc2C(=O)O)cc1 | 1.15% |
| COc1ccc(Cn2c(C)c(C)c(C#N)c2NC(=O)Nc2ccc(F)cc2)cc1 | 0.17% |
| CC(C)NS(=O)(=O)c1ccc(NC(=O)c2cccnc2)cc1 | 6.23% |
| CCOCCn1[nH]c2ccccc2c1=O | -0.9% |
| Cc1c(-c2ccccc2)cn2c1-c1ccc(C)n1CC2 | 49% (active) |
| Cc1cccc(NC(=O)c2cccc(S(=O)(=O)N3CCCC3)c2)n1 | -1.41% |
| Cc1ccc(C(=O)C(=S)N2CCOCC2)cc1 | 0.27% |
| Cc1cccn2c(=O)c(/C=C3\SC(=S)N(CC(C)C)C3=O)c(NCCCOC(C)C)nc12 | 63.5% (active) |
| Cc1ccc(C(=O)N2CCN(C(=O)N3CCOCC3)CC2)cc1 | -1.08% |
| COc1ccc(/C=C2\SC(=S)N(CC(=O)NNC(=O)c3ccncc3)C2=O)cc1 | -4.74% |
| CCOC(=O)c1cc2c(=O)[nH]c(C(Cl)(Cl)Cl)nc2o1 | 1.15% |
| Cc1ccc(Cc2nc(-c3cccc(C)c3)no2)cc1 | 1.83% |
| CC1=C(C(=O)Nc2ccccc2)C(c2ccco2)C(C#N)=C(SCC(N)=O)N1 (centres undefined) | -4.83% |
| O=C(C[n+]1cc(Br)cc2ccccc21)c1ccc(F)cc1 | 25.1% (active) |
| O=C(CNC(=O)C1COc2ccccc2O1)N/N=C/c1cc(Br)c(O)c(Br)c1 (centres undefined) | 2.18% |

| SMILES | inhibition |
| --- | --- |
| CN(C)CCCn1c(N)c(C#N)c2nc(C#N)c(C#N)nc21 | 75.1% (active) |
| CN1C(=O)/C(=C\c2ccc(-c3ccccc3)o2)SC1=S | 47% (active) |
| Cc1cccc[n+]1CC(=O)c1ccccc1 | -3.95% |
| O=[N+]([O-])c1ccc(N2CCN(c3ccc(O)cc3)CC2)c(Cl)c1 | 1.48% |
| O=C(/C(=C/c1cccc(Cl)c1)c1nc2ccccc2[nH]1)c1ccccc1 | 6.55% |
| Cc1ccc2cc(/C=N/NC(=O)[C@@H]3CCCN3)c(Cl)nc2c1 | -2.39% |
| Cc1cc(N=CC2=C(O)CCCC2=O)no1 | -5.36% |
| CN1C(=O)/C(=C/c2ccco2)SC1=Nc1cccc(C(=O)O)c1 | -0.91% |
| Cc1c(Cl)c([N+](=O)[O-])nn1Cc1ccc(C(=O)N/N=C\c2cc(Cl)ccc2O)o1 | 1.45% |
| S=C(NC1CCCCC1)NN1CCOCC1 | -1.16% |
| COc1cc(=O)[nH]c(=O)n1C(=O)Cc1ccccc1 | 1.99% |
| CC(C)OCCCNc1nc2c(c(=O)n(Cc3ccccc3F)c(=O)n2C)n1C | 2.3% |
| CN1CCN(Cc2c(O)ccc3c2oc(=O)c2ccccc23)CC1 | -1.97% |
| CCOC(=O)CC1C(=O)NCCN1c1nc2c(C)cccn2c(=O)c1/C=C1\SC(=S)N(C(C)CC)C1=O (centres undefined) | 145% (active) |
| C/C(=C/C(=O)N1CCN(C)CC1)C(=O)O | 3.89% |
| COc1ccc(/C=C(\C#N)c2c[nH]c3ccccc23)cc1 | 0.42% |
| OCC[C@H]1C[C@@H](O)[C@H](O)[C@@]2(OCCc3ccccc32)O1 | 0.6% |
| Cc1ccc(NS(=O)(=O)c2ccc(N/N=C/c3ccccc3OCC(=O)O)c([N+](=O)[O-])c2)c(C)c1 | -2.41% |
| CN1/C(=c2/s/c(=C3/C(=O)N(c4ccccc4)NC3=Nc3ccccc3)n(C)c2=O)C(C)(C)c2ccccc21 | 128% (active) |
| O=[N+]([O-])c1ccc(N=Cc2c(O)ccc3ccccc23)cc1 | 3.33% |
| CCOC(=O)NC(=O)/C(C#N)=C\c1ccccc1 | -1.78% |
| O=C(CSc1nnc(Nc2ccccc2)s1)Nc1cccnc1Cl | -0.7% |
